Results on 5 compounds are retold here after PubChem BioAssay AID493098 (Sanford-Burnham Center for Chemical Genomics, 2011).

Out of some 340,000 compounds screened, about 1,700 (0.5%) were called active. This is one part of a sample in which actives are shown more often than they occur. A number with no mark means an inactive call.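 Rule for the calls: active = compounds whose inhibition of the agonist-driven luminescence signal at 20 µM reaches about 50% (limit read from the data); inactive = the rest.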

In the assay the target is C-C chemokine receptor type 6 (Homo sapiens) (UniProt P51684). Kind of assay: CCR6 receptor antagonists, primary screen, cell-based, CHO-K1, luminescence, beta-arrestin, uHTS (AID 493098).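 Note: cells stimulated with CCL20 at 14 nM final; plate controls were DMSO with CCL20 for no effect and DMSO without agonist for full effect.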 Particulars: CHO-K1 CCR6 PathHunter beta-arrestin, CCL20-stimulated, at 20 µM, active compounds read high.
Chain of C-C chemokine receptor type 6 (Homo sapiens) (P51684 whole entry, looked up): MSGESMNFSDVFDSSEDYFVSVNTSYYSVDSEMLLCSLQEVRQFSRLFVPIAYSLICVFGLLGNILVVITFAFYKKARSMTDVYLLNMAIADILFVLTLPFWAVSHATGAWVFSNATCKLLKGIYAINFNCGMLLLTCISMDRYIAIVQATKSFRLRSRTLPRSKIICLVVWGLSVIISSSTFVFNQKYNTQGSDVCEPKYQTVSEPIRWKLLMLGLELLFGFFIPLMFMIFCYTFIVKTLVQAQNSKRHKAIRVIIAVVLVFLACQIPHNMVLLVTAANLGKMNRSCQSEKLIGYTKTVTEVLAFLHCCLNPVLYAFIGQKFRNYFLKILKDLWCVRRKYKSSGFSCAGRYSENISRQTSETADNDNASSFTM
What is called inhibition is the relative decrease from the control value, in per cent. Consider `CC(=O)OC1C2(CC3N4C(=O)C5(CO)SSC4(CC31O)C(=O)N5C)OC(C)C(C)(C)C2=O` (stereo not given), for which the inhibition was 111% (active).
In the case of `CC(Cc1cccs1)NCc1ccc(Cl)cc1` (stereo not given) it was 13.3%; in that of `COC(=O)[C@@H]1C(OC(=O)c2ccccc2)CC2CCC1N2C` (stereo not given in full), 6.3%.
In the case of `Cc1nn(-c2ccccc2)c(C)c1NC(=O)COC(=O)Cc1ccccc1` it was -2.94%; in that of `CCCOC(=O)C1C2c3ccccc3C(c3ccccc32)C1C(=O)O` (stereo not given), -3.33%.
